Values joined by “and” are separate entries in the source; they are usually repeats but may differ in a detail not shown here. Equal entries are not always repeated. The whole screen tested about 330,000 compounds, of which about 3,800 (1.2%) were called active. Cut-off read from the data, not from the text of the source: active = inhibition above about 15%; inconclusive = no clear call, values can overlap the other calls; inactive = below that. Shown is part of a subset that was picked to be rich in actives. The source holds several records for some structures; these can differ, active in one and inactive in another.

Chain of NAD-dependent protein deacylase sirtuin-5, mitochondrial (Homo sapiens) (Q9NXA8 whole entry, looked up): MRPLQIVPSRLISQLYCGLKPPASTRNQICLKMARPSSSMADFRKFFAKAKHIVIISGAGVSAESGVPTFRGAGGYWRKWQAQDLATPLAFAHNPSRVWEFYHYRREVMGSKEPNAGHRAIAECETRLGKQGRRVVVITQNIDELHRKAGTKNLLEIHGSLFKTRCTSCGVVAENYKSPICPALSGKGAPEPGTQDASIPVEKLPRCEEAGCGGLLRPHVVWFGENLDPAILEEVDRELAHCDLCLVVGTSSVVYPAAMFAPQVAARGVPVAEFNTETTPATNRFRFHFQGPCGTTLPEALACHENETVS

This assay concerns the target NAD-dependent protein deacylase sirtuin-5, mitochondrial (Homo sapiens) (UniProt Q9NXA8). The assay is described as follows: blockers of sirtuin-5 deacylase activity – biochemical, fluorescence imaging, single point, set 5, primary screen (AID 652115). The note with it: Purified SirT5, succinyl-peptide AMC, trypsin-coupled fluorescence; at 15 µM; stronger effect = higher value.
A word on the inhibition: it is the drop in the measured response relative to a control, in per cent. `C[C@@H]1CN([C@H](C)CO)C(=O)Cc2cc(NC(=O)CCC(F)(F)F)ccc2O[C@@H]1CN(C)Cc1ccncc1`: the inhibition is -3.99% (inactive). As to `C[C@@H]1CN([C@H](C)CO)S(=O)(=O)c2ccc(-c3cccc(F)c3)cc2O[C@H]1CN(C)S(=O)(=O)c1ccc(F)cc1`, the inhibition is 16.1% (active).

For the compound `COc1ccc(CN(C)C[C@H]2Oc3c(NS(=O)(=O)c4ccc(Cl)cc4)cccc3C(=O)N([C@H](C)CO)C[C@H]2C)cc1`, the inhibition was -3.94% (inactive). To `COCC(=O)N1CC2(C1)[C@H](c1ccc(-c3cccc(F)c3)cc1)[C@@H](CO)N2C(=O)COC` belongs -3.18% (inactive); to `COC(=O)COc1cccc2c(=O)n(CC(=O)NCc3ccccc3)ccc12`, -3.93% (inactive).

As to `O=S1(=O)CC(N2CCN(CCO)CC2)CN1Cc1cn(Cc2cccc(Cl)c2)nn1` (stereo not given), the inhibition was -5.71% (inactive). Regarding `CN1CCN(C(=O)C[C@@H]2C=C[C@@H](NS(=O)(=O)c3cccc(F)c3)[C@@H](CO)O2)CC1`, the inhibition was 1.94% (inactive). To `C[C@@H]1CCCCO[C@H](CN(C)Cc2ccc(C(F)(F)F)cc2)[C@@H](C)CN([C@@H](C)CO)C(=O)c2cc(NC(=O)c3ccncc3)ccc2O1` belongs 15.9% (active). To `C[C@H](CO)N1C[C@H](C)[C@@H](CN(C)S(=O)(=O)c2ccc(F)cc2)OCCCC[C@H](C)Oc2ccc(NC(=O)CCCN(C)C)cc2C1=O` belongs -2.49% (inactive). For the compound `O=[N+]([O-])c1ccc2oc(-c3cccc(O)c3)nc2c1`, the inhibition is 18.3% (active). To `O=c1ccc2c(-c3ccccc3S(=O)(=O)O)c3ccc(O)c(O)c3oc-2c1O` belongs 15.8% (active); to `COCC(=O)N(C)C[C@H]1Oc2cc(C#C[C@@H](C)O)ccc2S(=O)(=O)N([C@H](C)CO)C[C@H]1C`, -5.34% (inactive); to `N#Cc1c(N2CCCCC2)nc(N)c2c(N)nc(SCC(=O)O)cc12`, 7.29% (inactive). To `C[C@@H]1CN([C@H](C)CO)S(=O)(=O)c2ccc(C#CC3CCCCC3)cc2O[C@H]1CN(C)C(=O)Cc1ccncc1` belongs 0.678% (inactive) and -0.925% (inactive) and 15.2% (active); to `CC(C)C#Cc1ccc2c(c1)O[C@H](CN(C)Cc1ccccc1)[C@H](C)CN([C@@H](C)CO)S2(=O)=O`, -0.3% (inactive). To `CC(=O)Nc1ccc2c3c(ccc([N+](=O)[O-])c13)CC2` belongs -1.7% (inactive). In the case of `CN(C)S(=O)(=O)N1CCN(c2ccc([N+](=O)[O-])cc2)CC1`, the inhibition was 17.4% (active). Regarding `COc1ccc(S(=O)(=O)Nc2ccc3c(c2)C(=O)N([C@@H](C)CO)C[C@@H](C)[C@H](CN(C)Cc2ccc(C(F)(F)F)cc2)OCCCC[C@@H](C)O3)cc1`, the inhibition was 16.7% (active). As to `CN(C)c1ccc2c(c1)[C@H]1C[C@H](CC(=O)NCc3ccc(Cl)cc3)O[C@H](CO)[C@H]1O2`, the inhibition was 15.9% (active). To `COc1ccc(NC(=O)Nc2ccc3c(c2)C(=O)N([C@@H](C)CO)C[C@@H](C)[C@@H](CN(C)C(=O)CCCN(C)C)OCCCC[C@@H](C)O3)cc1` belongs -2.34% (inactive); to `CCN(CC(=O)NCCc1ccccc1)S(=O)(=O)c1ccccc1`, 13.5% (inactive); to `COc1cccc(NC(=O)CN(C)CC(=O)Nc2ccc3c(c2)CCC3)c1`, 2.3% (inactive). Regarding `CCOC(=O)c1c(-c2ccccc2)oc2ccc(OCC(=O)NN)cc12`, the inhibition was 6.17% (inactive). Turning to `CCCNC(=O)Nc1ccc2c(c1)C(=O)N(C)[C@H]1CC[C@H](CC(=O)NCC3CCCCC3)O[C@@H]1CO2`, the inhibition is 31.7% (active). To `CC=Cc1ccc2n(c1=O)C[C@@H]1[C@@H](CO)[C@H](C(=O)NCC3CC3)[C@H]2N1C(=O)c1ccccc1` (mixture of isomers) belongs -10.5% (inactive); to `O=C(C[C@H]1CC[C@H]2[C@@H](COC[C@@H](O)CN2Cc2ccccc2)O1)N[C@@H]1CCN(Cc2ccccc2)C1`, -3.08% (inactive); to `O=C(O)C[C@@H]1C[C@@H]2c3cc(NC(=O)Nc4ccccc4)ccc3O[C@@H]2[C@H](CO)O1`, -3.63% (inactive).

For `CN1C(=O)c2cc(NC(=O)C3CCOCC3)ccc2OC[C@H]2O[C@@H](CC(=O)NCC3CCCCC3)CC[C@@H]21`, the inhibition is 12.7% (inactive). As to `CC1COc2ccccc2N1S(=O)(=O)c1ccccc1` (stereo not given), the inhibition was -1.33% (inactive). To `CCC(=O)N1CCCCN2[C@H](CO)[C@@H](c3ccc(-c4cccnc4)cc3)[C@H]2C1` belongs 0.057% (inactive). To `O=C(C[C@H]1CC[C@@H]2[C@H](COC[C@H](O)CN2S(=O)(=O)c2ccc(F)cc2)O1)NCCN1CCCCC1` belongs -1.86% (inactive). To `C#CCOc1ccc(/C=C2/C(=O)NN(c3ccccc3)C2=O)cc1OC` belongs 98.1% (active); to `Cc1ccc(-c2csc(NC(=O)Cn3[nH]c(=O)c4ccccc4c3=O)n2)cc1`, 112% (active).

Regarding `C[C@@H]1CCCCO[C@@H](CN(C)S(C)(=O)=O)[C@H](C)CN([C@@H](C)CO)C(=O)c2cc(NS(=O)(=O)c3cccs3)ccc2O1`, the inhibition is -3.17% (inactive). For `C[C@@H](O)C#Cc1cnc2c(c1)C(=O)N([C@@H](C)CO)C[C@H](C)[C@H](CN(C)Cc1cncnc1)O2`, the inhibition is 8.12% (inactive).

`CNC(=O)C[C@@H]1CC[C@@H]2[C@H](COc3ccc(NC(=O)Nc4ccccc4)cc3C(=O)N2C)O1`: the inhibition is 5.7% (inactive). To `COc1ccccc1-n1c(SCC(=O)Nc2cccc(C(=O)O)c2)nnc1-c1ccccc1O` belongs 3.18% (inactive); to `COc1ccc2c3c(n(C)c2c1)[C@@H](CO)N(CC1CC1)CC31CN(C(=O)c2cccc(F)c2)C1`, 1.38% (inactive); to `COc1ccccc1CN(C)C(=O)c1cc2ccccc2o1`, -1.39% (inactive). For the compound `CC1CCN(C(=S)c2ccc(-c3ccc(Cl)cc3Cl)o2)CC1`, the inhibition is 17.1% (active). Take `CO[C@@H]1CN(C)C(=O)c2ccc(NC(=O)Nc3cc(F)ccc3F)cc2OC[C@@H](C)N(C)C[C@@H]1C`: the inhibition was 4.44% (inactive). To `COCC(=O)N1CC(=O)N2[C@H](CO)[C@@H](c3ccc(C#CC4CCCCC4)cc3)[C@@H]2C1` belongs -3.9% (inactive). Turning to `Cc1noc(C)c1/C=N/Nc1ccc2ccccc2n1`, the inhibition was -4.8% (inactive). `N#C[C@H]1[C@@H](c2ccccc2C2=CCCCC2)[C@H](CO)N1C(=O)c1ccccn1`: the inhibition is 2.41% (inactive).

In the case of `CCC(=O)N1[C@H](C(=O)NC2CCC2)[C@@H](CO)[C@@H]2Cn3c(cccc3=O)[C@@H]21`, the inhibition was -8.06% (inactive). To `CCNC(=O)[C@H]1[C@H](CO)[C@H]2Cn3c(ccc(-c4cccc(OC)c4)c3=O)[C@H]2N1Cc1nccs1` belongs -15.5% (inactive); to `Cc1ccc(S(=O)(=O)N[C@@H]2CC[C@H](CCn3cc(-c4cccc(F)c4)nn3)O[C@@H]2CO)cc1`, -2.4% (inactive); to `COCC(=O)N1[C@H](CO)[C@@H](c2ccccc2)[C@H]1CN(C)C(=O)c1ccncc1`, 3.21% (inactive).

Consider `COc1cccc(S(=O)(=O)N2CCC3(CC2)CN[C@H](CO)c2c3c3ccc(OC)cc3n2C)c1`, for which the inhibition is 1.64% (inactive). To `C[C@H]1CN([C@@H](C)CO)C(=O)c2cc(C#CC3CCCC3)cnc2O[C@H]1CN(C)C(=O)c1ccncc1` belongs 5.96% (inactive). Take `COc1cccc(S(=O)(=O)N[C@@H]2C=C[C@H](CC(=O)NC3CCC3)O[C@@H]2CO)c1`: the inhibition was -3.76% (inactive). To `O=C(CSc1nc2ccccc2c(=O)[nH]1)Nc1nc(-c2ccc(Br)cc2)cs1` belongs -5.37% (inactive); to `CCC(=O)N1C[C@@H](C)[C@H](OC)CN(C)C(=O)c2cc(NC(=O)NC3CCCC3)ccc2OC[C@H]1C`, 3.98% (inactive); to `CN(C)C(=O)c1ccc(-c2ccccc2[C@@H]2[C@@H](C#N)N(C(=O)C3CCCC3)[C@H]2CO)cc1`, -3.26% (inactive).

Take `C[C@@H]1CCCCO[C@H](CN(C)S(=O)(=O)c2cn(C)cn2)[C@@H](C)CN([C@@H](C)CO)C(=O)c2cc(NC(=O)c3ccncc3)ccc2O1`: the inhibition is 0.794% (inactive). As for `CNC(=O)C[C@@H]1CC[C@H]2[C@H](COc3ccc(NC(=O)c4cccc(OC)c4)cc3C(=O)N2C)O1`, the inhibition was 2.09% (inactive). Turning to `O=C(C[C@@H]1CC[C@H](NC(=O)C2CCOCC2)[C@@H](CO)O1)Nc1ccccc1`, the inhibition is -0.611% (inactive).

Turning to `C[C@H]1CN([C@@H](C)CO)C(=O)c2cc(C#CC3CCCC3)cnc2O[C@@H]1CN(C)C(=O)Cc1ccccn1`, the inhibition was 0.934% (inactive).

For the compound `C[C@@H]1CN([C@H](C)CO)C(=O)c2cc(NC(=O)Nc3ccc4c(c3)OCO4)ccc2O[C@@H](C)CCCCO[C@@H]1CN(C)Cc1ccc2c(c1)OCO2`, the inhibition was 15.3% (active). To `Cc1ccc(S(=O)(=O)NC[C@H]2CC[C@@H]3[C@@H](CN3Cc3ccccc3C(=O)O)O2)cc1` belongs -3.22% (inactive). In the case of `C[C@@H]1CN([C@H](C)CO)C(=O)c2cccc(NS(=O)(=O)c3ccc(F)cc3)c2O[C@@H]1CN(C)S(=O)(=O)c1ccccc1`, the inhibition is 3.68% (inactive). To `COc1ccc(S(=O)(=O)Nc2cccc3c2O[C@@H](CN(C)Cc2ccc(-c4ccccc4)cc2)[C@H](C)CN([C@H](C)CO)C3=O)cc1` belongs 19.6% (active); to `COc1ccccc1CN1CCNC(=O)C1CC(=O)N(C)CC1CCOCC1` (stereo not given), -0.968% (inactive). To `O=C(C[C@@H]1CC[C@@H]2[C@H](COC[C@@H](O)CN2Cc2ccc(F)cc2)O1)NCc1ccncn1` belongs 2.45% (inactive); to `Cc1ccc(S(=O)(=O)Nc2ccc3c(c2)C(=O)N([C@@H](C)CO)C[C@@H](C)[C@H](CN(C)Cc2ccc(Cl)c(Cl)c2)OCCCC[C@@H](C)O3)cc1`, 17.4% (active).

Source of the values: PubChem BioAssay AID652115 (Broad Institute, 2013).
